Screening results: PubChem BioAssay, National Center for Advancing Translational Sciences (NCATS)
Hits are enriched below; roughly 1% of the tested compounds scored in any of these assays.
GPT2 inhibitor – blocks human glutamate pyruvate transaminase 2; 100,000 compounds, 0.25% hits; Q8TD30; Potency, µM (series often up to 57.7 µM), without a hit: at the top dose activity change, negative = inhibition, hits mostly inhibitors; Recombinant GPT2, coupled pyruvate oxidase/HRP Amplex Red fluorescence; note: potency is the fitted concentration of half-maximal effect; nearly all actives have a fitted effect of over 60% in size
Target sequence (Q8TD30 whole entry, looked up): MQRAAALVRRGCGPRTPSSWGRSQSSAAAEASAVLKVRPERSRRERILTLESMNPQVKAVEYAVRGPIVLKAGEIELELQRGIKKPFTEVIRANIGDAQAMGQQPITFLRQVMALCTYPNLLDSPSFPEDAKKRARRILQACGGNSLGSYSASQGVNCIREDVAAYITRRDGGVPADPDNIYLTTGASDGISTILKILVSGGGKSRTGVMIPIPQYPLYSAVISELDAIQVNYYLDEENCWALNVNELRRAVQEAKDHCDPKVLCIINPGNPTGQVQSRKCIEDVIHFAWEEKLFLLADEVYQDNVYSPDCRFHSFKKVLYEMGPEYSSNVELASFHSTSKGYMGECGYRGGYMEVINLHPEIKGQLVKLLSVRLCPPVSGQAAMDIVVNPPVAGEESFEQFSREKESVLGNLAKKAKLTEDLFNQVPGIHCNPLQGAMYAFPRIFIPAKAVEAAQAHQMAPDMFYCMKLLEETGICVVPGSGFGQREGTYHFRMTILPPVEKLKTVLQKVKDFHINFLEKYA
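Recombinant GPT2 (10ng/uL) with 250uM a-KG and 2mM L-alanine, 30 min at room temperature, in HEPES pH 7.5 buffer. Pyruvate detected by pyruvate oxidase/HRP/Amplex Red fluorescence after 30 min in the dark; AOA (50uM) as positive control.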
SNCA viab count – counter-screen for SNCA expression inhibitors: cell viability; 150,000 compounds, 0.12% hits; AID 1671193; HEK-293-SNCA-luc viability, GF-AFC fluorescence, 24 h; Potency, µM (titrated, usually from 57.1 µM), for the others: at the highest dose activity change, negative = cytotoxicity, hits mostly cytotoxic;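 note: potency is the fitted concentration of half-maximal effect; 0% = DMSO-treated cells and -100% = medium-only wells without cells; nearly all actives have a fitted effect of over 30% in size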
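HEK-293-SNCA-luc cells (1500/well) plated 24 h, then exposed 24 h to a dilution series; GF-AFC added 30 min at 37C, fluorescence 405/540 nm; normalised to medium-only and DMSO wells, Hill fit.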
SNCA expr inhib – SNCA gene expression inhibition. HEK-293 SNCA-luciferase knock-in, luminescence, 24 h. Potency, µM (titrated, usually from 57.2 µM), for inactives: at the top dose activity change, negative = inhibition, usual class: inhibitors. 140,000 compounds, 0.17% hits. AID 1671194;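 note: potency is the fitted concentration of half-maximal effect; plate controls were DMSO cells for no effect and cell-free wells for full effect; nearly all actives have a fitted effect of over 45% in size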
IP6K1 inh – blocks human inositol hexakisphosphate kinase 1; IP6K1 kinase, ADP-Glo luminescence, 2 h; stronger effect = lower value; AID 1645851; activity change, % (series mostly up to about 58 µM); Q92551; 140,000 compounds, 0.81% hits; in the data active = activity change below about -25%
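ADP-Glo luminescence measures ADP made by human IP6K1 during a 2 h RT reaction with ATP/IP6 (mix at 1.3 mM/130 uM); top library doses 57.5 and 19.1 uM final.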
Starred values were filed as active, the others as inactive; ! = repeats disagree; [ ] = remark or other dose. Unless noted, calls come from the whole dose curve; as a rule, active = well fitted curve in the direction sought with a large enough effect; inconclusive = small, poorly fitted or top-dose-only effect, or another doubt; inactive = no such curve, though single readings can be large; an effect the other way counts as inactive or inconclusive. Unless noted, % is set by controls: 0 for no effect and ±100 for the full control effect.

How did CCOC(=O)c1cc2c(=O)n3ccccc3nc2n(Cc2ccco2)c1=NC(=O)c1ccc(C)c(C)c1 do in these assays?
SNCA viab count: inconclusive; SNCA expr inhib: 7%; IP6K1 inh: -7

How did CC(N)(Cc1ccc(O)c(O)c1)C(=O)O (stereo unspecified) do in these assays?
GPT2 inhibitor: 8.9µM*; SNCA viab count: -9%; SNCA expr inhib: 6%

What do the screens show for `COc1c/c(=C2\C=c3ccccc3=N2)[nH]/c1=C\c1[nH]c(C)cc1C`?
GPT2 inhibitor: inactive; SNCA viab count: 4.7µM*; IP6K1 inh: -12

How did O=C(NCc1ccccc1)C1CCCN(Cc2cccc(-c3cccs3)c2)C1 (stereo unspecified) do in these assays?
IP6K1 inh: 10

How did CC(C)c1cc(N2C[C@H](O)[C@@H](N3CCCCC3)C2)n2nccc2n1 do in these assays?
GPT2 inhibitor: inactive[11.5 µM]; SNCA viab count: 2%; SNCA expr inhib: 4%; IP6K1 inh: 12

Results for Cc1nc(Nc2n[nH]c3c2CN(C(=O)N[C@H](CN(C)C)c2ccccc2)C3(C)C)c2sccc2n1 ?
GPT2 inhibitor: inconclusive; SNCA viab count: inconclusive; SNCA expr inhib: 0.015µM*; IP6K1 inh: 28

Results for NC(=O)NO ?
GPT2 inhibitor: -5%; SNCA viab count: 1%; SNCA expr inhib: 1.4µM*!; IP6K1 inh: 24

Results for O=C(CCc1nc2cccnc2n1-c1ccccc1)Nc1ccc(Cl)c(Cl)c1 ?
SNCA viab count: -29%; SNCA expr inhib: 7.1µM*; IP6K1 inh: -7

How did CS(=O)(=O)N1CCN(c2ccc3nnc(C4CC4)n3n2)CC1 do in these assays?
IP6K1 inh: 12

How did CCCNC(=O)c1cccc2c1CCN2C(=O)Nc1ccc(OC)cc1 do in these assays?
GPT2 inhibitor: 2%; SNCA viab count: -10%; SNCA expr inhib: 28µM*; IP6K1 inh: -5

What do the screens show for `C=CC(C)(O)CC/C=C(\C)COC1O[C@H](CO)[C@@H](O)[C@H](O)[C@H]1O` (stereo partly specified)?
GPT2 inhibitor: inactive; SNCA viab count: inconclusive; IP6K1 inh: -34*

How did CCN1C(C(=O)c2ccccc2)=C(OC(=O)C(C)C)c2ccccc2S1(=O)=O do in these assays?
SNCA viab count: -25%; SNCA expr inhib: inconclusive; IP6K1 inh: -3

Results for COc1cccc(-c2c(C(=O)NCc3cccs3)nc3sccn23)c1 ?
GPT2 inhibitor: 0%; SNCA viab count: -6%; SNCA expr inhib: -7%; IP6K1 inh: 3

What do the screens show for `Nc1nnc(SCC(=O)Nc2ccccc2)s1`?
SNCA viab count: 5%; SNCA expr inhib: 68%; IP6K1 inh: -2

What do the screens show for `N#Cc1ccccc1CN1CCC([C@@H]2CNC[C@H]2CO)CC1`?
GPT2 inhibitor: inactive; SNCA viab count: 5%[12.5 µM]; SNCA expr inhib: inconclusive; IP6K1 inh: 17

Results for C#CCn1c(=O)n(-c2cccc(Cl)c2C)c(=O)c2c3c(sc21)CN(C(C)=O)CC3 ?
SNCA viab count: -25%; SNCA expr inhib: 4µM*; IP6K1 inh: 6

What do the screens show for `COc1ccc(S(=O)(=O)Nc2cccnc2Nc2ccc(O)cc2)cc1`?
GPT2 inhibitor: 22µM*!; SNCA viab count: inconclusive; SNCA expr inhib: 3%; IP6K1 inh: -12

Results for CCOCCCNc1ncnc2c1CN(C1CCNC1)C(=O)CN2C (stereo unspecified) ?
GPT2 inhibitor: -14%; SNCA viab count: 7%; SNCA expr inhib: 5%; IP6K1 inh: -17

How did Cc1ccc(N2CC(NC(=O)c3ccc(Br)o3)CC2=O)cc1C (stereo unspecified) do in these assays?
SNCA viab count: -11%; SNCA expr inhib: -11%; IP6K1 inh: -13

How did COc1ccc(OC)c(CN2CCCn3nc(C)c(-c4ccccc4OCc4ccccc4)c32)c1 do in these assays?
GPT2 inhibitor: inactive; SNCA viab count: 4µM*; SNCA expr inhib: inconclusive; IP6K1 inh: 1

What do the screens show for `O=C(c1ccccc1Cl)N1CCN(C(=O)c2nc3cccnc3n(C3CCCC3)c2=O)CC1`?
GPT2 inhibitor: inactive; SNCA viab count: 7%; SNCA expr inhib: 1%; IP6K1 inh: 16

How did COc1ccc(NC(=O)NCC2CCC(=O)N(Cc3ccccc3)CC2)cc1F (stereo unspecified) do in these assays?
GPT2 inhibitor: inactive; SNCA viab count: -2%; SNCA expr inhib: 11%; IP6K1 inh: 0

What do the screens show for `CC(C)N1C[C@H](O)C[C@H]1c1nnc2n1CCN(C(=O)c1ccsc1)C2`?
GPT2 inhibitor: -8%; SNCA viab count: 0%[12.5 µM]; SNCA expr inhib: 25µM*; IP6K1 inh: 0

What do the screens show for `COc1ccc(NC2CCCN(C(=O)c3cc(C(C)=O)n[nH]3)C2)cc1OC` (stereo unspecified)?
GPT2 inhibitor: inconclusive; SNCA viab count: -1%; SNCA expr inhib: 8%; IP6K1 inh: -4

How did CN1CCOc2c(C(=O)NCCC(N)=O)cc(-c3ccccc3)cc21 do in these assays?
GPT2 inhibitor: inactive; SNCA viab count: -13%[87.6 µM]; SNCA expr inhib: 8%[87.6 µM]; IP6K1 inh: -10

What do the screens show for `O=c1c(-c2ccc(O)cc2)coc2cc(OC3O[C@H](CO)[C@H](O)[C@H](O)[C@H]3O)cc(O)c12` (stereo partly specified)?
GPT2 inhibitor: inconclusive; SNCA viab count: -8%; SNCA expr inhib: 5.4µM*

What do the screens show for `Cc1nn(C)c2c1C(c1ccc(C(F)(F)F)cc1)C(C#N)=C(N)O2` (stereo unspecified)?
GPT2 inhibitor: 15µM*!; SNCA viab count: 7%; SNCA expr inhib: 22%; IP6K1 inh: -10

How did CN(Cc1ccc(N2CCCCC2)cc1)C(=O)CCC[C@H]1NC[C@@H]2C[C@H]1CN(Cc1ccccc1)C2 do in these assays?
GPT2 inhibitor: inactive; SNCA viab count: 22µM*; SNCA expr inhib: inconclusive; IP6K1 inh: -2

Results for N#Cc1cc([N+](=O)[O-])c2sc(C(N)=O)[n+]([O-])c2c1 ?
GPT2 inhibitor: 13µM*; SNCA viab count: -7%; SNCA expr inhib: -26%

How did CC(=O)Oc1c(-c2ccc(NC(=O)c3ccco3)cc2)c(-c2cccc(C)c2)nn1-c1ccc(F)cc1 do in these assays?
GPT2 inhibitor: 25µM*; SNCA viab count: -6%; SNCA expr inhib: 6%; IP6K1 inh: -6

What do the screens show for `CCS(=O)(=O)N1CCN(c2ccc(Nc3ncc(C(N)=O)c(NC4CC4)n3)cc2)CC1`?
GPT2 inhibitor: inactive; SNCA viab count: -30%; IP6K1 inh: 1

What do the screens show for `COc1ccc(-c2nn(-c3ccccc3C)c(OC(C)=O)c2-c2ccc(NC(C)=O)cc2)cc1OC`?
GPT2 inhibitor: inactive; SNCA viab count: -18%; SNCA expr inhib: -21%; IP6K1 inh: 7

Results for Cc1cccc(C)c1NC(=O)Cn1c(=O)n(Cc2ccc(C(=O)NCc3ccco3)cc2)c(=O)c2sccc21 ?
SNCA viab count: -28%; SNCA expr inhib: inconclusive; IP6K1 inh: 39

How did O=C(Cc1ccc(F)cc1)N1CCN(C(=O)c2nc3cccnc3n(Cc3ccccc3)c2=O)CC1 do in these assays?
GPT2 inhibitor: inactive; SNCA viab count: 0%[12.5 µM]; SNCA expr inhib: 27%; IP6K1 inh: 0

What do the screens show for `Cc1cccc(CN2CCCn3nc(C)c(-c4ccccc4-c4ccccc4)c32)n1`?
GPT2 inhibitor: inactive; SNCA viab count: inconclusive; SNCA expr inhib: 4.5µM*; IP6K1 inh: 3

Results for CN(C)Cc1nnc(C2CC(NC(=O)c3ccc4c(c3)CCO4)C2)n1C (stereo unspecified) ?
GPT2 inhibitor: 5%; SNCA viab count: -16%; SNCA expr inhib: 6%; IP6K1 inh: 1
